Experiment [1] is described as follows: qHTS assay to identify small molecule antagonists of the glucocorticoid receptor (GR) signaling pathway - cell viability counter screen (AID 720693; further: nearly all actives have a fitted effect of over 55% in size). (qHTS replaces the single test concentration by a dilution series.)
Experiment [2] in a line: qHTS assay for identifying genotoxic compounds that show differential cytotoxicity against isogenic chicken DT40 cell lines with known DNA damage response pathways - wild type cell line (AID 743012). Further: nearly all actives have a fitted effect of over 60% in size. Further: potency means the concentration at half of the fitted maximal effect. In a few lines: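 First, wild type DT40 cells were plated at 300 per well and equilibrated about 0.5 h at 37 C/5% CO2. Next, compounds in DMSO were added and exposure lasted 40 h. Finally, CellTiter-Glo was added for 30 min at room temperature and luminescence recorded.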

The nature of experiment [3]: qHTS assay for identifying genotoxic compounds that show differential cytotoxicity against isogenic chicken DT40 cell lines with known DNA damage response pathways - Rev3 mutant cell line (AID 743014). Further: nearly all actives have a fitted effect of over 55% in size. Further: potency means the concentration at half of the fitted maximal effect.
A short description of experiment [4]: qHTS assay for identifying genotoxic compounds that show differential cytotoxicity against isogenic chicken DT40 cell lines with known DNA damage response pathways - Rad54/Ku70 mutant cell line (AID 743015). Further: nearly all actives have a fitted effect of over 60% in size. Further: potency means the concentration at half of the fitted maximal effect.
A short description of experiment [5]: qHTS assay to identify small molecule antagonists of the androgen receptor (AR) signaling pathway - cell viability counter screen (AID 743033; further: nearly all actives have a fitted effect of over 45% in size).
A short description of experiment [6]: qHTS assay to identify small molecule antagonists of the androgen receptor (AR) signaling pathway using the MDA cell line - cell viability counter screen (AID 743041; further: nearly all actives have a fitted effect of over 45% in size). In short, it runs like this: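 R1881-driven MDA-kb2 AR-luc cells, 3,000/well, were dosed with library compounds for 16 h; cell health came from CellTiter-Fluor fluorescence in the reporter wells.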

Experiment [7] addresses Androgen receptor (Homo sapiens) (UniProt P10275). In words: qHTS assay to identify small molecule antagonists of the androgen receptor (AR) signaling pathway (AID 743035; active means well fitted inhibition curve with a large enough effect in the signal ratio in the repeat runs, not every such curve was filed as active; the % refers to the signal ratio). In a few lines: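 Beta-lactamase FRET read (2 h RT incubation with LiveBLAzer B/G) following 16 h of compound plus R1881 treatment of AR-UAS-bla HEK293 cells, which had been pre-incubated 4 h at 37C.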

The target is the same in experiment [8]. Briefly: qHTS assay to identify small molecule agonists of the androgen receptor (AR) signaling pathway (AID 743036; active means well fitted activation curve with a large enough effect in the signal ratio in the repeat runs, with a control signal flat, not every such curve was filed as active; the % refers to the signal ratio). In a few lines: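 Reporter line: GeneBLAzer AR-UAS-bla-GripTite (HEK293). Steps: plate cells, 4 h rest, add compounds, 16 h at 37C, add LiveBLAzer B/G substrate, 2 h at RT, read fluorescence.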
For experiment [9] the target is unchanged. Briefly: qHTS assay to identify small molecule agonists of the androgen receptor (AR) signaling pathway using the MDA cell line (AID 743040; further: nearly all actives have a fitted effect of over 20% in size). In a few lines: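 After a 5 h incubation at 37C and 0% CO2, MDA-kb2 reporter cells were dosed with compounds in DMSO and kept 16 h under the same conditions. Luciferase activity was then read as luminescence with ONE-Glo.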

For experiment [10] the target is unchanged. Briefly: qHTS assay to identify small molecule antagonists of the androgen receptor (AR) signaling pathway using the MDA cell line (AID 743042; further: nearly all actives have a fitted effect of over 55% in size). In short, it runs like this: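 Antagonist mode: compounds plus R1881 agonist added to MDA-kb2 AR-luc cells, incubated 16 h at 37C. Luciferase reporter luminescence quantified, with multiplexed CellTiter-Fluor readout for cell viability.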

Values joined by “and” are separate entries in the source; they are usually repeats but may differ in a detail not shown here. Equal entries are not always repeated. Results filed as inconclusive are left out. Where a structure was tested more than once in an assay, its records may differ in their call. Active and inactive are the calls of the source. Unless noted, the call rests on the fitted dose curve; in most records, active means well fitted curve in the direction sought with a large enough effect in the repeat runs; inconclusive means weak or mixed curves; inactive means no such curve, though single readings can be large; an effect the other way counts as inactive or inconclusive.
On the % scale 0 is the no-effect control and ±100 the full control effect.

Chain of Androgen receptor (Homo sapiens) (P10275 whole entry, looked up): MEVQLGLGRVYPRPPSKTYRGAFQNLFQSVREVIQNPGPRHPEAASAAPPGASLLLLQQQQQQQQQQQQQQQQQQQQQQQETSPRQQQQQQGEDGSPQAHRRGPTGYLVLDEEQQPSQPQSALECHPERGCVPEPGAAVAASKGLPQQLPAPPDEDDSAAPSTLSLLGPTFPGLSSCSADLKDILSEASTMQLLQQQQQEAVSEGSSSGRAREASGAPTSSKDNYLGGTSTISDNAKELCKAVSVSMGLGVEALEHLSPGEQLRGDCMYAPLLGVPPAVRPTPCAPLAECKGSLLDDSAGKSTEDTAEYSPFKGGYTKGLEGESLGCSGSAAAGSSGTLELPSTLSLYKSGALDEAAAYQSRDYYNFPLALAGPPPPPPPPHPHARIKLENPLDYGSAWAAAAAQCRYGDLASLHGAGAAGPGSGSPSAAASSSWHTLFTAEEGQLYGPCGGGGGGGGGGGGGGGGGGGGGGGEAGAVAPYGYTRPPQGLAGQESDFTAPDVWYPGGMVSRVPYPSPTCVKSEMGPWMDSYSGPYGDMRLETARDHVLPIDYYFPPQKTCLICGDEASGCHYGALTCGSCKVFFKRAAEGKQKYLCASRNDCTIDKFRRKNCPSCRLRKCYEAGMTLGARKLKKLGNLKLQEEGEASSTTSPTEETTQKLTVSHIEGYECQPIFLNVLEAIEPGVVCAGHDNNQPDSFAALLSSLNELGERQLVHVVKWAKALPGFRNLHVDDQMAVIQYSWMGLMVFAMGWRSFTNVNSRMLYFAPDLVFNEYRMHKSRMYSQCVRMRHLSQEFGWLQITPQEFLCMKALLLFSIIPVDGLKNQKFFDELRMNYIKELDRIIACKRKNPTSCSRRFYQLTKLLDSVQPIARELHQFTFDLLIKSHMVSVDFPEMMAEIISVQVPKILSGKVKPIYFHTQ

Take `N[C@H](C(=O)O)c1ccc(O)cc1`: in [1], the outcome was inactive. The Potency result in experiment [2], in experiment [3], in experiment [4], in experiment [5] and in experiment [6] was “inactive” in each case.

For the compound `CC/C=C\CC/C=C/C(OCC)OCC`, in experiment [1], the outcome was inactive. Further, the results for the Potency in experiment [2], in experiment [3] and in experiment [4] were 43.3 µM (active), 48.6 µM (active) and 61.1 µM (active), respectively. The Potency entry in [5] and in [6] was “inactive” in each case.

As for `O=C1CCCC(=O)C1`, the result in experiment [1] was inactive. The Potency result in [2], in [3], in experiment [4], in experiment [5] and in experiment [6] was “inactive” in each case.

Regarding `CCc1ccc(O)c(OC)c1`, the outcome in experiment [1] was inactive. The Potency entry in experiment [2], in experiment [3], in experiment [4], in experiment [5] and in experiment [6] was “inactive” in each case.

For `CCCN(CCC)CCc1cccc2c1CC(=O)N2`, the compound was classed as inactive in [1]. For the same compound, the Potency result in experiment [2], in experiment [3], in experiment [4], in [5] and in experiment [6] was “inactive” in each case.

With `CCO[Si](CCC1CCC2OC2C1)(OCC)OCC` (centres undefined), the call in experiment [1] was inactive. For the same compound, the Potency entry in [2], in experiment [3], in [4], in experiment [5] and in experiment [6] was “inactive” each time.

`Cc1cc(O)cc2c1O[C@](C)(CCC[C@H](C)CCC[C@H](C)CCCC(C)C)CC2`: the outcome in [1] was inactive. Also, the Potency entry in [2], in experiment [3], in experiment [4], in experiment [5] and in [6] was “inactive” in each case.

For `CO/N=C(/C(=O)N[C@@H]1C(=O)N2C(C(=O)OCOC(=O)C(C)(C)C)=C(C)CS[C@H]12)c1csc(N)n1`, in [1], the result was inactive. In addition, the Potency entry in experiment [2], in [3], in [4], in experiment [5] and in experiment [6] was “inactive” each time.

In the case of `OCCOc1ccc(OCCO)cc1`, the compound was called inactive in experiment [1]. Moreover, the Potency entry in [2], in experiment [3], in experiment [4], in [5] and in [6] was “inactive” in each case.

As to `O=C1CCCN1C1CCCCC1`, in experiment [1], the result was inactive. Further, the Potency result in experiment [2], in [3], in [4], in experiment [5] and in [6] was “inactive” each time.

For `N=C(N)c1ccc(OCCCOc2ccc(C(=N)N)cc2)cc1`, the call in experiment [1] was inactive. The figures for the Potency in [2], in experiment [3] and in [4] were 4.22 µM (active), 8.41 µM (active) and 5.96 µM (active), respectively. In addition, the Potency entry in [5] and in experiment [6] was “inactive” in each case.

Regarding `COC(=O)c1ccc(C)cc1C1=NC(C)(C(C)C)C(=O)N1` (centres undefined), the compound was called inactive in experiment [1]. The Potency entry in experiment [2], in experiment [3], in [4], in experiment [5] and in [6] was “inactive” throughout.

For `CCC(C)S` (centres undefined), the viability change, negative = cytotoxic in [1] was -1.32% [at 3.15 µM] (inactive); in experiment [6], 8.95% [at 3.79 µM] (inactive). For the same compound, the activity change, negative = cytotoxicity in [2] was 25.1% [at 3.82 µM] (inactive); in experiment [4] it was 19.5% [at 3.83 µM] (inactive); in experiment [5] it was 6.76% [at 3.15 µM] (inactive). In experiment [3], the activity, negative = cytotoxicity is -7.66% [at 3.82 µM] (inactive).

Regarding `CCOC(C)(C)C`, the compound was called inactive in [1]. The Potency result in experiment [2], in experiment [3], in [4], in experiment [5] and in [6] was “inactive” throughout.

In the case of `COC(=O)c1cc(C(=O)OC)cc(S(=O)(=O)O)c1`, the call in experiment [1] was inactive. Besides, the Potency result in experiment [2], in [3], in [4], in experiment [5] and in experiment [6] was “inactive” throughout.

In the case of `CC/C=C\CCOC(C)=O`, the outcome in [1] was inactive. Also, the Potency result in experiment [2], in experiment [3], in [4], in experiment [5] and in experiment [6] was “inactive” each time.

On to `NS(=O)(=O)c1ccccc1Cl`, for which the compound was called inactive in experiment [1]. Besides, the Potency entry in experiment [2], in [3], in experiment [4], in experiment [5] and in experiment [6] was “inactive” throughout.

`N[C@H]1CN(c2c(F)cc3c(=O)c(C(=O)O)cn(C4C[C@H]4F)c3c2Cl)CC12CC2` (some centres undefined): in [1], the compound was called inactive. The Potency result in [2], in experiment [3], in experiment [4], in [5] and in [6] was “inactive” in each case.

As to `CC(C)(C)NCCNC(C)(C)C`, the result in experiment [1] was inactive. Also, the Potency result in experiment [2], in experiment [3], in [4], in experiment [5] and in experiment [6] was “inactive” throughout.

Consider `COCCc1ccc(OCC(O)CNC(C)C)cc1` (centres undefined), for which the compound was called inactive in [1]. Further, in experiment [2], the Potency result is “inactive and 21.1 µM (active)”. In addition, the Potency entry in experiment [3], in experiment [4], in experiment [5] and in [6] was “inactive” each time.

For `COCCCOCCCOC`, the outcome in experiment [1] was inactive. Also, the Potency result in [2], in [3], in experiment [4], in experiment [5] and in experiment [6] was “inactive” each time.

On to `Oc1ccc(C2CNCCc3c2cc(O)c(O)c3Cl)cc1` (centres undefined), for which the call in experiment [1] was inactive. The Potency result in experiment [2], in experiment [3], in experiment [4], in experiment [5] and in experiment [6] was “inactive” throughout.

Turning to `CC(C(=O)O)c1ccc(CC2CCCC2=O)cc1` (centres undefined), the compound was classed as inactive in experiment [1]. Also, the Potency result in [2], in experiment [3], in [4], in experiment [5] and in [6] was “inactive” in each case.

With `C[C@H](NC(CCc1ccccc1)C(=O)O)C(=O)N1CCC[C@H]1C(=O)O` (some centres undefined), in experiment [1], the compound was classed as inactive. Further, the Potency entry in [2], in [3], in [4], in [5] and in experiment [6] was “inactive” each time.

For `c1ccc(CC2=NCCN2)cc1`, the result in [1] was inactive. The Potency entry in experiment [2], in experiment [3] and in [6] was “inactive” in each case.

Turning to `Cc1cc2c(cc1S(N)(=O)=O)S(=O)(=O)CCC2`, the call in experiment [1] was inactive. Moreover, the Potency result in experiment [2], in experiment [3], in [4] and in [6] was “inactive” each time.

`CC(C)(C)c1ccc(O)c(O)c1`: the result in experiment [1] was inactive. Besides, the Potency in [2] was 17.8 µM (active) and 6.11 µM (active); in [3] it was 12.6 µM (active) and 7.27 µM (active). Further, the Potency entry in experiment [5] and in experiment [6] was “inactive” in each case.

Take `CC(=O)Nc1ccc(S(N)(=O)=O)cc1`: the result in [1], in [7] and in experiment [8] was inactive. Further, the Potency entry in experiment [2], in [3], in [5], in experiment [9], in [6] and in experiment [10] was “inactive” throughout.

With `NS(=O)(=O)c1cc2c(cc1Cl)NC(C1CC3C=CC1C3)NS2(=O)=O` (centres undefined), the result in [1], in [7] and in [8] was inactive. Besides, the Potency entry in [2], in [3], in experiment [4], in experiment [9], in experiment [6] and in experiment [10] was “inactive” each time.

Take `CCn1nc(C(=O)O)c(=O)c2cc3c(cc21)OCO3`: the call in [1], in experiment [7] and in experiment [8] was inactive. Further, the Potency entry in experiment [2], in [3], in experiment [9], in [6] and in [10] was “inactive” throughout.

For the origin of these results see PubChem BioAssay (Tox21).
